{"source": "PubChem BioAssay (NCI)", "note": "About 79,000 compounds went through this panel and 15% of them were active in at least one assay; those are over-represented in the sample as a whole. A number with no mark means an inactive call. Active and inactive are the calls of the source. No stated cut-off is given here; in the data, active means growth inhibition above about 70%; inactive means the rest.", "data": [{"assay": "NCI Yeast Anticancer Drug Screen. Data for the mec2-1 strain (AID 157)", "details": "S. cerevisiae mec2-1 strain, at 5.0 µM (retest, dose inferred, filed as 0.5), stronger effect = higher value", "procedure,_shortened": "(§1)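 Cells of the genetically defined mec2-1 yeast strain are incubated with test compound. Inhibition of growth is calculated against vehicle-treated controls.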", "units": {"growth inhibition": "%"}, "values": [{"smiles": "CCOC(=O)C[P+](c1ccc(C)cc1)(c1ccc(C)cc1)c1ccc(C)cc1", "growth inhibition": 17}, {"smiles": "O=C(NCCl)Nc1ccccc1", "growth inhibition": 5}, {"smiles": "O=c1[nH]c2ccccc2c2cccc(F)c12", "growth inhibition": 10}, {"smiles": "O=C(c1c(F)c(F)c(F)c(F)c1F)N1CCN(C(=O)c2c(F)c(F)c(F)c(F)c2F)C1=S", "growth inhibition": 15}, {"smiles": "O=C(CNS(=O)(=O)Cc1ccccc1)NCC(=O)NNc1ccccc1", "growth inhibition": 1}, {"smiles": "CC1(C)C(=O)N(CCCCCCN2C(=O)C(C)(C)c3ccccc32)c2ccccc21", "growth inhibition": 4}, {"smiles": "CC(=O)Nc1cccc2c1ccc1ccc3ccccc3c12", "growth inhibition": -1}, {"smiles": "COc1ccc(-c2noc(=O)c3ccccc23)cc1", "growth inhibition": 5}, {"smiles": "c1ccc([B-](c2ccccc2)(c2ccccc2)c2ccccc2)cc1", "growth inhibition": -4}, {"smiles": "CCc1cccc(C)c1N1C(=O)C(=O)C(c2nc3ccccc3o2)/C(=N\\NS(=O)(=O)c2ccc(C)cc2)C1=O", "note": "(stereo not drawn)", "growth inhibition": 15}, {"smiles": "Cc1ccc(-[n+]2cc([O-])on2)cc1", "growth inhibition": -10}, {"smiles": "CCOC(=O)C(Cc1cn(S(=O)(=O)c2ccccc2)c2ccccc12)(NC(C)=O)C(=O)OCC", "growth inhibition": -11}, {"smiles": "CC(=O)N1C=C2CCC3c4ccccc4NC3C2CC1", "note": "(stereo not drawn)", "growth inhibition": 1}, {"smiles": "O=c1cccccc1[O-].O=c1cccccc1[O-].O=c1cccccc1[O-].[Ce+3]", "growth inhibition": 20}, {"smiles": "CC(=O)OC(C#N)CC(C)(C)/[N+]([O-])=[N+](\\[O-])C(C)(C)CC(C#N)OC(C)=O", "note": "(stereo not drawn)", "growth inhibition": 1}, {"smiles": "O=C(O)C1(Cc2ccc3c(c2)CCC3)Cc2cc3c(cc2C1)CCC3", "growth inhibition": -7}, {"smiles": "COC(=O)C12OCC34C(CC5C(C)C6=CC(=O)OC6=CC5(C)C3C(O)C1O)OC(=O)C(OC(C)=O)C24", "note": "(stereo not drawn)", "growth inhibition": 66}, {"smiles": "O=S(=O)(c1cc(Cl)ccc1Cl)N1CCc2ccccc2C1", "growth inhibition": -28}, {"smiles": "CSC(=S)n1nc(-c2cccs2)c(N=Nc2ccc(Cl)cc2)c1C(F)(F)F", "growth inhibition": 1}, {"smiles": "O=[N+]([O-])C1=Cc2ccccc2S(=O)(=O)CC1", "growth inhibition": 14}, {"smiles": "COc1ccc(/C=N/n2c(C)nc3c(sc(=S)n3-c3ccccc3)c2=O)cc1", "growth inhibition": -3}, {"smiles": "Fc1ccc(NC(=S)SCc2ccccc2)cc1F", "growth inhibition": 2}, {"smiles": "O=[N+]([O-])c1cccc2c1[nH]c1c(-c3ccccc3)nccc12", "growth inhibition": 4}, {"smiles": "CCOC(=O)CC(=O)/C=C/c1ccncc1", "growth inhibition": -2}, {"smiles": "c1ccc([P+](c2ccccc2)(c2ccccc2)C2CCCC2)cc1", "growth inhibition": -13}, {"smiles": "COc1cc(Cc2n[nH]c(=S)n2-c2ccccc2)c(S(N)(=O)=O)cc1OC", "growth inhibition": 1}, {"smiles": "CCCCCN(CCCCC)CCNc1ccc(C)c2sc3ccccc3c(=O)c12", "growth inhibition": 7}, {"smiles": "COC(=O)[C@@]12OC[C@]34[C@H]([C@@H](O)[C@@H]1O)[C@@]1(C)CC(=O)C(O)=C(C)[C@@H]1C[C@H]3OC(=O)[C@H](OC(=O)C(Cc1ccccc1)NC(=O)OC(C)(C)C)[C@@H]24", "note": "(stereo partly drawn)", "growth inhibition": 26}, {"smiles": "CC(=O)Nc1ccc(C(=O)C(C)Br)cc1", "note": "(stereo not drawn)", "growth inhibition": 28}, {"smiles": "COc1ccc2c(c1)[n+]([O-])c(C(N)=O)c(N)[n+]2[O-]", "growth inhibition": 14}, {"smiles": "Cc1c2c(c(C)c3c4c(oc13)CCCC4)C=NCC2", "growth inhibition": 3}, {"smiles": "CC1C(C(=O)O)CC([N+](=O)[O-])C(Cl)C1[N+](=O)[O-]", "note": "(stereo not drawn)", "growth inhibition": -1}, {"smiles": "CCN(CC)c1ccc(N=C2C=C(C(=O)Nc3cccc(Cl)c3)C(=O)c3ccccc32)c(C)c1", "growth inhibition": 8}, {"smiles": "C[N+](C)(C)CCN(Cc1cccs1)c1ccccn1", "growth inhibition": 8}, {"smiles": "O=C(c1ccccc1)c1c(CO[N+](=O)[O-])n([O-])c2ccccc2[n+]1=O", "growth inhibition": 14}, {"smiles": "CCC[C@H]1[C@H](CCC)[C@@]2(OC(=O)C3=C2CCC=C3)[C@]12OC(=O)C1=C2CCC=C1", "growth inhibition": 2}, {"smiles": "O=C(CC(=O)c1ccccc1NC1=Cc2ccccc2C(=O)C1=O)C(=O)NC1=C(Cl)C(=O)c2ccccc2C1=O", "growth inhibition": 21}, {"smiles": "C=CC[P+](CC[P+](CC=C)(c1ccccc1)c1ccccc1)(c1ccccc1)c1ccccc1", "growth inhibition": -1}, {"smiles": "NCC1CCNCC1", "growth inhibition": -2}]}, {"assay": "NCI Yeast Anticancer Drug Screen. Data for the mec2-1 strain (AID 157)", "details": "S. cerevisiae mec2-1 strain, at 50.0 µM (retest, dose inferred, filed as 5.0), stronger effect = higher value", "procedure,_shortened": "as §1", "values": [{"smiles": "CCOC(=O)C[P+](c1ccc(C)cc1)(c1ccc(C)cc1)c1ccc(C)cc1", "growth inhibition": "94% (active)"}, {"smiles": "O=C(NCCl)Nc1ccccc1", "growth inhibition": "82% (active)"}, {"smiles": "O=c1[nH]c2ccccc2c2cccc(F)c12", "growth inhibition": "76% (active)"}, {"smiles": "O=C(c1c(F)c(F)c(F)c(F)c1F)N1CCN(C(=O)c2c(F)c(F)c(F)c(F)c2F)C1=S", "growth inhibition": "81% (active)"}, {"smiles": "O=C(CNS(=O)(=O)Cc1ccccc1)NCC(=O)NNc1ccccc1", "growth inhibition": "29%"}, {"smiles": "CC1(C)C(=O)N(CCCCCCN2C(=O)C(C)(C)c3ccccc32)c2ccccc21", "growth inhibition": "4%"}, {"smiles": "CC(=O)Nc1cccc2c1ccc1ccc3ccccc3c12", "growth inhibition": "9%"}, {"smiles": "COc1ccc(-c2noc(=O)c3ccccc23)cc1", "growth inhibition": "4%"}, {"smiles": "c1ccc([B-](c2ccccc2)(c2ccccc2)c2ccccc2)cc1", "growth inhibition": "-1%"}, {"smiles": "CCc1cccc(C)c1N1C(=O)C(=O)C(c2nc3ccccc3o2)/C(=N\\NS(=O)(=O)c2ccc(C)cc2)C1=O", "note": "(stereo not drawn)", "growth inhibition": "34%"}, {"smiles": "Cc1ccc(-[n+]2cc([O-])on2)cc1", "growth inhibition": "-8%"}, {"smiles": "CCOC(=O)C(Cc1cn(S(=O)(=O)c2ccccc2)c2ccccc12)(NC(C)=O)C(=O)OCC", "growth inhibition": "14%"}, {"smiles": "CC(=O)N1C=C2CCC3c4ccccc4NC3C2CC1", "note": "(stereo not drawn)", "growth inhibition": "4%"}, {"smiles": "O=c1cccccc1[O-].O=c1cccccc1[O-].O=c1cccccc1[O-].[Ce+3]", "growth inhibition": "20%"}, {"smiles": "CC(=O)OC(C#N)CC(C)(C)/[N+]([O-])=[N+](\\[O-])C(C)(C)CC(C#N)OC(C)=O", "note": "(stereo not drawn)", "growth inhibition": "46%"}, {"smiles": "O=C(O)C1(Cc2ccc3c(c2)CCC3)Cc2cc3c(cc2C1)CCC3", "growth inhibition": "-7%"}, {"smiles": "COC(=O)C12OCC34C(CC5C(C)C6=CC(=O)OC6=CC5(C)C3C(O)C1O)OC(=O)C(OC(C)=O)C24", "note": "(stereo not drawn)", "growth inhibition": "99% (active)"}, {"smiles": "O=S(=O)(c1cc(Cl)ccc1Cl)N1CCc2ccccc2C1", "growth inhibition": "-13%"}, {"smiles": "CSC(=S)n1nc(-c2cccs2)c(N=Nc2ccc(Cl)cc2)c1C(F)(F)F", "growth inhibition": "86% (active)"}, {"smiles": "O=[N+]([O-])C1=Cc2ccccc2S(=O)(=O)CC1", "growth inhibition": "93% (active)"}, {"smiles": "COc1ccc(/C=N/n2c(C)nc3c(sc(=S)n3-c3ccccc3)c2=O)cc1", "growth inhibition": "-6%"}, {"smiles": "Fc1ccc(NC(=S)SCc2ccccc2)cc1F", "growth inhibition": "92% (active)"}, {"smiles": "O=[N+]([O-])c1cccc2c1[nH]c1c(-c3ccccc3)nccc12", "growth inhibition": "83% (active)"}, {"smiles": "CCOC(=O)CC(=O)/C=C/c1ccncc1", "growth inhibition": "0%"}, {"smiles": "c1ccc([P+](c2ccccc2)(c2ccccc2)C2CCCC2)cc1", "growth inhibition": "15%"}, {"smiles": "COc1cc(Cc2n[nH]c(=S)n2-c2ccccc2)c(S(N)(=O)=O)cc1OC", "growth inhibition": "4%"}, {"smiles": "CCCCCN(CCCCC)CCNc1ccc(C)c2sc3ccccc3c(=O)c12", "growth inhibition": "97% (active)"}, {"smiles": "COC(=O)[C@@]12OC[C@]34[C@H]([C@@H](O)[C@@H]1O)[C@@]1(C)CC(=O)C(O)=C(C)[C@@H]1C[C@H]3OC(=O)[C@H](OC(=O)C(Cc1ccccc1)NC(=O)OC(C)(C)C)[C@@H]24", "note": "(stereo partly drawn)", "growth inhibition": "68%"}, {"smiles": "CC(=O)Nc1ccc(C(=O)C(C)Br)cc1", "note": "(stereo not drawn)", "growth inhibition": "99% (active)"}, {"smiles": "COc1ccc2c(c1)[n+]([O-])c(C(N)=O)c(N)[n+]2[O-]", "growth inhibition": "100% (active)"}, {"smiles": "Cc1c2c(c(C)c3c4c(oc13)CCCC4)C=NCC2", "growth inhibition": "41%"}, {"smiles": "CC1C(C(=O)O)CC([N+](=O)[O-])C(Cl)C1[N+](=O)[O-]", "note": "(stereo not drawn)", "growth inhibition": "83% (active)"}, {"smiles": "CCN(CC)c1ccc(N=C2C=C(C(=O)Nc3cccc(Cl)c3)C(=O)c3ccccc32)c(C)c1", "growth inhibition": "32%"}, {"smiles": "C[N+](C)(C)CCN(Cc1cccs1)c1ccccn1", "growth inhibition": "-16%"}, {"smiles": "O=C(c1ccccc1)c1c(CO[N+](=O)[O-])n([O-])c2ccccc2[n+]1=O", "growth inhibition": "99% (active)"}, {"smiles": "CCC[C@H]1[C@H](CCC)[C@@]2(OC(=O)C3=C2CCC=C3)[C@]12OC(=O)C1=C2CCC=C1", "growth inhibition": "99% (active)"}, {"smiles": "O=C(CC(=O)c1ccccc1NC1=Cc2ccccc2C(=O)C1=O)C(=O)NC1=C(Cl)C(=O)c2ccccc2C1=O", "growth inhibition": "82% (active)"}, {"smiles": "C=CC[P+](CC[P+](CC=C)(c1ccccc1)c1ccccc1)(c1ccccc1)c1ccccc1", "growth inhibition": "-4%"}, {"smiles": "NCC1CCNCC1", "growth inhibition": "-19%"}]}]}
